Compound activity: PubChem, National Center for Advancing Translational Sciences (NCATS)
D1 PAM – human D1 dopamine receptor positive modulation; actives 0.036% (n = 360,000); AID 504651; potentiation, % at 10 µM; P21728; HEK293 TREx D1 cells, calcium flux, dopamine EC20 potentiation; in the data active means potentiation above about 30%
Target sequence (P21728 whole entry, looked up): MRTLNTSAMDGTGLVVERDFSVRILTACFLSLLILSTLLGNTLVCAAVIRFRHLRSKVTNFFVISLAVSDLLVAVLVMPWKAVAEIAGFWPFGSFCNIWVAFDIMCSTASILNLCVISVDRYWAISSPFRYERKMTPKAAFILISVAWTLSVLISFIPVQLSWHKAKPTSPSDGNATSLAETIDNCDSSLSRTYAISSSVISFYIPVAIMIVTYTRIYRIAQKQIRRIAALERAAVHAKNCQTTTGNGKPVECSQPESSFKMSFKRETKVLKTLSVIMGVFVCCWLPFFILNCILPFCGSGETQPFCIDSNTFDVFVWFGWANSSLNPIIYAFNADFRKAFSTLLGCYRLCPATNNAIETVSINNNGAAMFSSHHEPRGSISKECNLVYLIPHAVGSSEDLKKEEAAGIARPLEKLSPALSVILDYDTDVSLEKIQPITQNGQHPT
D1 antagonist – antagonists of human D1 dopamine receptor; P21728; HEK293 TREx D1 cells, calcium flux, dopamine EC80; stronger effect = lower value; activity change, negative = inhibition, % at 10 µM; actives 3.2% (n = 360,000); AID 504652; in the data active means activity change below about -30%
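After overnight tetracycline induction at 30 C, force-coupled D1 HEK293 cells took up a no-wash calcium dye at room temperature. Compounds were added and monitored 180 s, and the response to EC80 dopamine was then recorded.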
TRHR ag – activates the human TRH receptor. P34981. TRHR cells, calcium flux fluo-8, FDSS agonist mode. activation, % at 2 µM. actives 0.18% (n = 360,000)
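Read-out: compound-evoked intracellular calcium rise in TRHR cells, fluo-8 dye, kinetic FDSS fluorescence at 1 s/cycle following a 10-cycle baseline. Cells cultured overnight before dye loading (30 min–1.5 h, RT).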
D1 agonist – activates the human D1 dopamine receptor; actives 1% (n = 360,000); HEK293 T-REx D1 cells, calcium flux, agonist mode; P21728; AID 504660; activation, % at 2 µM
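Agonism was scored from calcium flux recorded over 180 s (1 read/s) after pintool compound addition, following a 10-cycle baseline. Cells were inducible force-coupled HEK293 TREx D1, plated overnight at 30 C and loaded with no-wash calcium dye.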
TRHR enhancer – allosteric enhancers of human TRH receptor. TRHR cells, fluo-8 calcium fluorescence, EC20 TRH enhancement. enhancement, % at 2 µM. actives 0.66% (n = 360,000). P34981; in the data active means enhancement above about 30%
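Enhancer read-out: after compound pinning and an initial kinetic agonist-mode read, an EC20 of TRH (10 nM final) was injected and fluo-8 calcium signal (Ex 480/Em 530) followed at 1 s/cycle for 100 cycles in TRHR-expressing cells.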
Large screens that a line does not name were inactive; ! = not active in a repeat. Shown are actives, neighbours in structure and some others; about 4.7% of the full set was active somewhere. Unless noted, no stated cut-off is given here; in the data, active means activation above about 30%; inactive means the rest.

O=C(CC1C(=O)NCCN1C(=O)Nc1ccc(Cl)cc1)Nc1ccc(F)cc1 (stereo not drawn)	D1 antagonist -51
Cc1onc(-c2c(F)cccc2Cl)c1C(=O)NC(=S)Nc1c(C)n(C)n(-c2ccccc2)c1=O	D1 antagonist -67
Cc1cccc(N2C(=O)C(CC(=O)Nc3ccc(Cl)cc3)N(Cc3ccco3)C2=O)c1 (stereo not drawn)	none
CCOc1ccc(-c2nn(-c3ccccc3)cc2C2NC(=O)NC(C)=C2C(=O)OC(C)C)cc1C (stereo not drawn)	D1 antagonist -36
NCCCCCc1cn([C@@H](CO)C(=O)NCCCCCCCCCCC(=O)N2CCNCC2)nn1	D1 antagonist -32
COC(=O)CSc1n[nH]c(-c2cccnc2)n1	D1 antagonist -34
C#CCOCCOCCOCCNc1nc(N2CCN(C(=O)CCCCCCCCCCNC(=O)[C@@H](CCSC)n3cc(CCO)nn3)CC2)nc(N2CCN(C(=O)CCCCCCCCCCNC(=O)[C@H](CCC(=O)O)n3cc(CCCCCN)nn3)CC2)n1	none
O=C(c1ccc2c(c1)OCO2)c1cn(Cc2ccc(F)cc2)c2ccccc2c1=O	none
C=CCn1c(SCc2ccc(OC)cc2)nnc1-c1cccnc1	none
Cc1ccc(-n2nc(C(=O)Nc3ccc(F)cc3Cl)c(=O)n(C)c2=O)cc1	none
Cc1ccccc1SCCNC(=O)c1ccccc1Br	TRHR enhancer 33
Cc1ccc(S(=O)(=O)NC(=O)COc2ccc([N+](=O)[O-])cc2)cc1	none
COc1ccc(N2CCN(S(=O)(=O)c3ccc(-c4cc(C(F)(F)F)on4)s3)CC2)cc1	none
CC(C)N=C(NC#N)SCC(=O)NC(C)(C)C	none
Cc1onc(-c2c(Cl)cccc2Cl)c1C(=O)N1CCOCC1	none
Cc1cccc(-n2ncc3c(Nc4ccc(Oc5ccc(Cl)cc5)cc4)ncnc32)c1	none
CC(C)Cn1cnc2c(c(-c3ccccc3)c(-c3ccccc3)n2Cc2ccco2)c1=N	D1 agonist 34
Cc1coc2c1c(C)cc1oc(=O)cc(C)c12	none
CCc1ccc(NC(=O)CN2C(=O)CC(C)S(=O)(=O)c3ccccc32)cc1 (stereo not drawn)	D1 antagonist -32
Cc1ccc(-n2ncc(C(=O)NCc3ccc4c(c3)OCO4)c2C2CCN(C(=O)OC(C)(C)C)CC2)c(C)c1	none
COC(=O)Nc1ccc(S(=O)(=O)N2CCCc3ccccc32)cc1	D1 antagonist -38.4
Cc1oc(-c2cccc(Cl)c2)nc1CN1CCCC(C(=O)NCc2ccco2)C1 (stereo not drawn)	D1 antagonist -41.2
CC1CCN(S(=O)(=O)c2ccc(NC(=O)CN3CCCC3)cc2)CC1	D1 agonist 36
Cc1ccc(S(=O)(=O)NC2CC(=O)N(c3ccc4c(c3)OCCO4)C2)cc1 (stereo not drawn)	none
COc1ccc(NC2=C(c3ccc(OC)cc3)C(=O)c3ccccc32)cc1	none
Cc1ccc(S(=O)(=O)N2CCN(CC(=O)Nc3ccnn3C3CCCC3)CC2)cc1	D1 antagonist -37
COc1ccc(N2CCN(C(C)C(=O)N3CCCC3)CC2)cc1 (stereo not drawn)	none
CCN1CCc2nc3sc(C(=O)c4ccc(F)cc4)c(N)c3cc2C1	D1 agonist 30
Cc1nn(CCCC(=O)NCCc2ccc(Cl)cc2)c(=O)c2nn(-c3ccccc3)c(C)c12	D1 antagonist -33!
CCOC(=O)c1cnn(-c2ccccc2)c1-c1ccncc1	none
CCc1ccc(NC(=O)N2CCOc3ccc(Cl)cc32)cc1	none
CCCCN(CC)CCNc1c(NC2CCN(C(=O)OCC)CC2)c(=O)c1=O	D1 antagonist -63 (no result: D1 PAM)
CCOC(=O)CC(NC(=O)CCc1c(C)nc2c(c1C)c(=O)n(C)c(=O)n2C)c1ccc(OCC)c(OC)c1 (stereo not drawn)	D1 antagonist -33
Nc1nc(Cl)cc(NCCc2ccc(O)cc2)n1	none
CCCCn1c(-c2csc(CCC)c2)n[nH]c1=S	D1 agonist 57
O=C1c2cc(F)ccc2OC2(CCNCC2)C12CC(c1ccccc1)=NO2 (stereo not drawn)	D1 agonist 43
Cc1ccc(Nc2nnc(-c3ccc(C)c(S(=O)(=O)N4CCN(C)CC4)c3)c3ccccc23)cc1	none
Cc1cc(C)c(S(=O)(=O)NCC(c2cccs2)S(=O)(=O)c2ccccc2)c(C)c1 (stereo not drawn)	none (no result: D1 antagonist)
COc1ccc(S(=O)(=O)n2cccc2)c(OC)c1	TRHR enhancer 32
O=C(NCCCc1ccncc1)C1CCC(=O)N(CCc2cccc(F)c2)C1 (stereo not drawn)	none
COc1ccccc1NC(=O)NCCCN1CCN(c2cccc(Cl)c2)CC1	D1 antagonist -69
Cc1ccccc1NC(=O)CN1CCC(n2nnc3ccccc32)CC1	none
CN(Cc1ccccc1)c1ccc(-c2nc(-c3ccncc3)no2)cc1[N+](=O)[O-]	none
Cc1cc2ncc(-c3cccs3)nc2cc1C	TRHR enhancer 31.0
CC(C)(C)CC(C)(C)NCC(O)COc1c(F)cc(Br)cc1F (stereo not drawn)	D1 agonist 39.4
COc1ccc(N=Nc2ccc(O)c3ncccc23)cc1	none
COc1ccc(/C=C/C(=O)NCC(=O)N/N=C(/C)c2ccco2)cc1	none
COC(=O)CSc1nc(NCc2ccccc2)nc(N(C)C)n1	D1 antagonist -40.1
Cc1cc2nc3c(=O)n(CCc4ccccc4)c(=O)[nH]c3nc2cc1N	TRHR ag 142, D1 agonist 352
COc1cc([C@@H]2Nc3c(F)cccc3[C@@H]3C=CC[C@@H]32)cc(Br)c1OC	none
O=C1CC(N2CCN(c3ccc(Cl)c(Cl)c3)CC2)C(=O)N1 (stereo not drawn)	D1 agonist 32
CCOc1cccc(C2CC(=O)Nc3cc4c(cc32)OCCO4)c1 (stereo not drawn)	D1 antagonist -32, D1 agonist 45
Nc1nonc1C(=O)NCCNCc1cc(Br)ccc1OCc1ccc(F)cc1	D1 antagonist -36.8
Oc1sc(C=Nc2ccccc2)c2ccccc12	TRHR ag 39, D1 agonist 172
COCCN(Cc1ccccc1)C(=S)Nc1ccc(Cl)cc1	D1 antagonist -36
Cc1ccc(C)c(C2=CSC3=NS(=O)(=O)CCN23)c1	none
Cc1cc2oc(C(=O)Nc3ccc(S(=O)(=O)N(C)c4ccccc4)cc3)cc(=O)c2cc1C	none
NNC(=O)CCC(=O)Nc1ccccc1	D1 antagonist -32.8
O=S(=O)(/C=C/c1ccccc1)Nc1ccc(F)cc1	TRHR enhancer 31
COc1ccc(S(=O)(=O)NC2CC(=O)N(c3ccccc3)C2)cc1C (stereo not drawn)	D1 antagonist -54
Cc1ccc(-c2noc(-c3ccccc3OCC(=O)Nc3ccccc3[N+](=O)[O-])n2)cc1	none
CC(=O)NC(=O)c1nnn(Cc2ccccc2)c1NC(C)=O	TRHR enhancer 34
O=C(COc1ccc2oc3c(c2c1)CCCC3)Nc1ccc(Br)cc1	none
CCCN(C(=O)c1ccc2c(SCC(=O)O)c3c(nc2c1)CCC3)c1cccc(C)c1	D1 antagonist -39
Cn1c(CCNC(=O)c2cc(COc3ccc(F)c(F)c3)on2)nc2ccccc21	none
